In PubChem BioAssay (EPA / NIEHS):
Records with an inconclusive call do not appear. Calls of active or inactive are those of the source. How the source made its calls, unless noted: active means hit-call score of the fitted dose curve at least 0.9, where 1 is the maximum; inactive means score below 0.9.

Legend:
[1] = read-out: E-selectin (Homo sapiens) (UniProt P16581); test: BSK_LPS_Eselectin: BioMAP Diversity Plus: LPS Assay for Eselectin Biomarker Activity (AID 2283077); conditions: primary human HUVEC with PBMC; actives raise or lower the signal
How it was run: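 ELISA readout of E-selectin, 24 h post-dose, HUVEC + PBMC co-culture (LPS system). Gain or loss of signal vs DMSO baseline, bidirectional fit.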

[2] = read-out: Interleukin-8 (IL8), CXCL8 (gene 3576); test: BSK_LPS_IL8: BioMAP Diversity Plus: LPS Assay for Interleukin-8 (IL8) Biomarker Activity (AID 2283078); conditions: primary human HUVEC with PBMC; actives raise or lower the signal
How it was run: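 HUVEC + PBMC co-culture, LPS-activated; test chemicals dosed, IL-8 read by ELISA at 24 h. Bidirectional curve fit vs DMSO baseline (gain or loss of signal).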

[3] = BSK_LPS_SRB: Viability Assessment in the BioMAP Diversity Plus: LPS Assay (AID 2283079); conditions: primary human HUVEC with PBMC;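 further: total protein by sulforhodamine B absorbance as a cytotoxicity measure; measured one day after compound addition; fitted in both directions against DMSO so loss or gain of signal counts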
How it was run: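 HUVEC + PBMC co-culture, LPS-stimulated; compound 24 h. 10% TCA fix, 0.1% SRB stain, A560. Bidirectional fit vs DMSO.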

[4] = read-out: Interleukin-1 alpha (IL1a), IL1A (gene 3552); test: BSK_LPS_IL1a: BioMAP Diversity Plus: LPS Assay for Interleukin-1 alpha (IL1a) Biomarker Activity (AID 2283080); conditions: primary human HUVEC with PBMC; actives raise or lower the signal
How it was run: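 HUVEC/PBMC co-culture, LPS system; 24 h after dosing; IL-1a by ELISA; gain or loss of signal fitted bidirectionally vs DMSO baseline.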

[5] = BSK_LPS_PGE2: BioMAP Diversity Plus: LPS Assay for Prostaglandin E2 (PGE2) Biomarker Activity (AID 2283082); conditions: primary human HUVEC with PBMC; actives raise or lower the signal
How it was run: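 LPS-activated HUVEC/PBMC co-culture; cmpd dosed, 24 h; PGE2 by ELISA; bidirectional fit vs DMSO; SRB (0.1%, TCA-fixed, 560 nm) in parallel plates for overt cytotox.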

[6] = read-out: Macrophage colony-stimulating factor (MCSF), CSF1 (gene 1435); test: BSK_LPS_MCSF: BioMAP Diversity Plus: LPS Assay for Macrophage colony-stimulating factor (MCSF) Biomarker Activity (AID 2283083); conditions: primary human HUVEC with PBMC; actives raise or lower the signal
How it was run: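 HUVEC + PBMC co-culture (human primary), 24 h post-dose; M-CSF by ELISA; gain/loss of signal fitted bidirectionally vs DMSO baseline.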

[7] = read-out: Tissue Factor, F3 (gene 2152); test: BSK_LPS_TissueFactor: BioMAP Diversity Plus: LPS Assay for Tissue Factor Biomarker Activity (AID 2283084); conditions: primary human HUVEC with PBMC; actives raise or lower the signal
How it was run: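 HUVEC/PBMC co-culture, LPS-activated; CD142 ELISA read 24 h post-dose; bidirectional curve fit vs DMSO negative control.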

[8] = read-out: Tumor necrosis factor (Homo sapiens) (UniProt P01375); test: BSK_LPS_TNFa: BioMAP Diversity Plus: LPS Assay for Tumour Necrosis Factor alpha (TNFa) Biomarker Activity (AID 2283085); conditions: primary human HUVEC with PBMC; actives raise or lower the signal
How it was run: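 Read-out is ELISA of TNFa in primary human endothelial cell–PBMC co-cultures at 24 h after compound. Activity in either direction was fitted against DMSO.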

[9] = read-out: Vascular cell adhesion molecule 1 (VCAM1), VCAM1 (gene 7412); test: BSK_LPS_VCAM1: BioMAP Diversity Plus: LPS Assay for Vascular cell adhesion molecule 1 (VCAM1) Biomarker Activity (AID 2283086); conditions: primary human HUVEC with PBMC; actives raise or lower the signal
How it was run: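 HUVEC + PBMC co-culture, LPS system; compound 24 h; VCAM-1 by ELISA; bidirectional fit vs DMSO control; parallel SRB (0.1%, TCA-fixed, 560 nm) for cytotoxicity.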

CD38, CD38 (gene 952) = test: BSK_SAg_CD38: BioMAP Diversity Plus: SAg Assay for CD38 Biomarker Activity (AID 2283087); conditions: primary human HUVEC with PBMC; actives raise or lower the signal
How it was run: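 Human HUVEC plus PBMC co-culture stimulated with superantigen; CD38 measured by ELISA 24 h after chemical dosing. Fluorescence read-out, bidirectional fit against DMSO; cytotoxicity tracked in parallel by SRB and Alamar Blue.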

CD40, CD40 (gene 958) = test: BSK_SAg_CD40: BioMAP Diversity Plus: SAg Assay for CD40 Biomarker Activity (AID 2283088); conditions: primary human HUVEC with PBMC; actives raise or lower the signal
How it was run: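 HUVEC/PBMC co-culture, 24 h post-dose; CD40 by ELISA, fluorescence intensity; bidirectional fit vs DMSO negative control.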

CD69, CD69 (gene 969) = test: BSK_SAg_CD69: BioMAP Diversity Plus: SAg Assay for CD69 Biomarker Activity (AID 2283089); conditions: primary human HUVEC with PBMC; actives raise or lower the signal
How it was run: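 Endothelial/PBMC co-culture; chemical added; 24 h incubation; CD69 ELISA with fluorescence detection; bidirectional fit vs DMSO.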

[10] = read-out: Monocyte Chemoattractant Protein-1 (MCP1), CCL2 (gene 6347); test: BSK_SAg_MCP1: BioMAP Diversity Plus: SAg Assay for Monocyte Chemoattractant Protein-1 (MCP1) Biomarker Activity (AID 2283090); conditions: primary human HUVEC with PBMC; actives raise or lower the signal
How it was run: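 MCP-1 levels in the endothelial–PBMC SAg co-culture were quantified by ELISA at 24 h post-dosing; both increases and decreases versus DMSO scored. Cytotoxicity monitored by SRB total protein in parallel cultures.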

[11] = read-out: Monokine induced gamma interferon (MIG), CXCL9 (gene 4283); test: BSK_SAg_MIG: BioMAP Diversity Plus: SAg Assay for Monokine induced gamma interferon (MIG) Biomarker Activity (AID 2283092); conditions: primary human HUVEC with PBMC; actives raise or lower the signal
How it was run: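 Measures CXCL9 protein by ELISA in a human vascular primary-cell co-culture (umbilical vein endothelium with PBMC) 24 h after chemical addition. Activity is scored up or down from the DMSO control.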

[12] = BSK_SAg_PBMCCytotoxicity: PBMC Cytotoxicity Assessment in the BioMAP Diversity Plus: SAg Assay (AID 2283093); conditions: primary human HUVEC with PBMC;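 further: PBMC viability measured as Alamar Blue reduction fluorescence at 546/580 nm; fitted both ways against DMSO so a hit may be loss or gain of signal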
How it was run: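 Compound added to 75,000 PBMC/well for 1 h; SEB and TSST-1 then added at 20 ng/mL final each; 90 h incubation; Alamar Blue 6 h; read 546/580 nm ex/em. Activity fitted bidirectionally relative to DMSO baseline.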

[13] = read-out: Interleukin-8 (IL8), CXCL8 (gene 3576); test: BSK_SAg_IL8: BioMAP Diversity Plus: SAg Assay for Interleukin-8 (IL8) Biomarker Activity (AID 2283094); conditions: primary human HUVEC with PBMC; actives raise or lower the signal
How it was run: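 ELISA read-out of IL-8 in a primary human vascular co-culture (umbilical vein endothelium plus PBMC), taken 24 h after compound addition. Values derive from bidirectional fits against DMSO negative controls.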

[14] = BSK_SAg_Proliferation: Cell Proliferation Assessment in the BioMAP Diversity Plus: SAg Assay (AID 2283095); conditions: primary human HUVEC with PBMC;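 further: relative cell number as total protein by SRB absorbance in sub-confluent culture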
How it was run: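 Cells (endothelium plus PBMC, human primary) were dosed with chemical, cultured 96 h, fixed in 10% TCA and stained with 0.1% SRB. Absorbance at 560 nm gave relative protein, fitted bidirectionally relative to DMSO.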

[15] = BSK_SAg_SRB: Viability Assessment in the BioMAP Diversity Plus: SAg Assay (AID 2283096); conditions: primary human HUVEC with PBMC;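 further: cells read one day after compound addition; hits may be either gain or loss of signal compared with DMSO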
How it was run: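 Total protein by sulforhodamine B staining, 24 h after dosing, in HUVEC–PBMC co-culture; DMSO-referenced bidirectional fitting.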

[16] = TOX21_p53_BLA_p2_viability: Viability Assessment in the Tox21 HCT-116 p53 Agonism Beta-lactamase Assay, Phase 2 (AID 2283591; active means hit-call score of the fitted dose curve at least 0.9, where 1 is the maximum;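 further: compound exposure lasted 16 h at 37 °C; actives lower the ATP signal meaning cytotoxicity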)
How it was run: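 Cytotoxicity readout: CellTiter-Glo ATP luminescence, 30 min at room temperature, after the beta-lactamase read. Cells were HCT116 exposed 16 h at 37C to compounds pin-transferred at 217-fold dilution from DMSO stocks.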

[17] = target: Cellular tumor antigen p53 (Homo sapiens) (UniProt P04637); test: TOX21_p53_BLA_p2_ratio: Tox21 HCT-116 p53 Agonism Beta-lactamase Assay, Ratio, Phase 2 (AID 2283592; active means hit-call score of the fitted dose curve at least 0.9, where 1 is the maximum)
Cellular tumor antigen p53 (Homo sapiens), sequence (P04637 whole entry, looked up): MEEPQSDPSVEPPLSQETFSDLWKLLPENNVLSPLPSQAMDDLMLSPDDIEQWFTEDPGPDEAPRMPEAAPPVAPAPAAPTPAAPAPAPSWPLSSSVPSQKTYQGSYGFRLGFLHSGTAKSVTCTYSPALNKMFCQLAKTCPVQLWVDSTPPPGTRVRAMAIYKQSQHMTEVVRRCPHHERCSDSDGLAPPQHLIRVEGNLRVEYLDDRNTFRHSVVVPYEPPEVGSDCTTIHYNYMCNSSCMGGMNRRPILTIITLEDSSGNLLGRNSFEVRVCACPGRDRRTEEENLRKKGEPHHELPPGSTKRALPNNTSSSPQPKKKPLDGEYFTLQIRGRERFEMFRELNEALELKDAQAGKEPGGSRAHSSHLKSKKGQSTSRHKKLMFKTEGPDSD
How it was run: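 In this cell-based reporter format, HCT116 cells were dosed with chemicals delivered from DMSO by 217-fold dilution and incubated 16 h at 37C. Emission at 460 and 530 nm after 2 h CCF4-AM loading provided the ratio, fitted upward versus DMSO.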

[18] = target: Cellular tumor antigen p53 (Homo sapiens) (UniProt P04637); test: TOX21_p53_BLA_p3_ratio: Tox21 HCT-116 p53 Agonism Beta-lactamase Assay, Ratio, Phase 3 (AID 2283596; active means hit-call score of the fitted dose curve at least 0.9, where 1 is the maximum)
How it was run: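 HCT116 p53-bla cells (4000/well) given compound in DMSO (217-fold dilution) after 5 h, incubated 16 h at 37C. CCF4-AM substrate 2 h at room temperature; 460/530 nm emission ratio, gain fitted against DMSO.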

[19] = TOX21_p53_BLA_p4_viability: Viability Assessment in the Tox21 HCT-116 p53 Agonism Beta-lactamase Assay, Phase 4 (AID 2283597; active means hit-call score of the fitted dose curve at least 0.9, where 1 is the maximum;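 further: hits lower the luminescence signal meaning cytotoxicity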)
How it was run: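 We seeded HCT116 p53 reporter cells at 4000/well and waited 5 h. We then added compounds in DMSO at a 217-fold dilution and incubated for 16 h. Viability was read as CellTiter-Glo luminescence after 30 min at RT.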

[20] = target: Cellular tumor antigen p53 (Homo sapiens) (UniProt P04637); test: TOX21_p53_BLA_p5_ratio: Tox21 HCT-116 p53 Agonism Beta-lactamase Assay, Ratio, Phase 5 (AID 2283599; active means hit-call score of the fitted dose curve at least 0.9, where 1 is the maximum)
How it was run: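 Beta-lactamase reporter ratio (blue 460 nm over green 530 nm, 405 nm excitation) after 2 h CCF4-AM loading, in HCT-116 cells exposed 16 h at 37 C to compounds pinned at 217-fold dilution. Increases relative to DMSO baseline scored.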

[21] = TOX21_p53_BLA_p5_viability: Viability Assessment in the Tox21 HCT-116 p53 Agonism Beta-lactamase Assay, Phase 5 (AID 2283600; active means hit-call score of the fitted dose curve at least 0.9, where 1 is the maximum)
How it was run: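 Compounds, pinned from DMSO at 217-fold dilution, were left on the cells for 16 h. The viability endpoint was ATP content measured by CellTiter-Glo luminescence, where falling signal reflects cytotoxicity.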

[22] = target: Cellular tumor antigen p53 (Homo sapiens) (UniProt P04637); test: TOX21_p53_BLA_p4_ratio: Tox21 HCT-116 p53 Agonism Beta-lactamase Assay, Ratio, Phase 4 (AID 2283601; active means hit-call score of the fitted dose curve at least 0.9, where 1 is the maximum)
How it was run: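 Signal is the blue/green (460nm/530nm) ratio of cleaved versus uncleaved CCF4-AM substrate, read after 2 h substrate loading. Cells were HCT116 carrying the p53-responsive beta-lactamase reporter, dosed 16 h at 37C, 5% CO2; CellTiter-Glo measured in parallel.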

[23] = CCTE_Shafer_MEA_acute_spike_number: CCTE's Neural Acute Assay for Total Number of Spikes, Shafer Lab (AID 2284008);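 further: curve fitted for decrease in spike count so AC50 reflects inhibitors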
How it was run: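 Rat cortical cultures, DIV 13/15, 37 C. 40 min baseline rec, cpd 0.03-40 uM, 40 min post-dose rec. Band-pass 300-5000 Hz, spike threshold 8x rms; % change in spike count per well, DMSO neg ctrl, loss-of-signal fit.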

[24] = CCTE_Shafer_MEA_acute_firing_rate_mean: CCTE's Neural Acute Assay for Mean Firing Rate, Shafer Lab (AID 2284009);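 further: analyzed for loss of signal so actives lower firing rate relative to DMSO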
How it was run: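 Percent change in well-mean firing rate was derived from extracellular spikes detected at 8x rms noise (300-5000 Hz band-pass) before and after a 40-min compound exposure. Cultures were primary rat cortical neurons, tested at 0.03-40 uM.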

[25] = CCTE_Shafer_MEA_acute_burst_number: CCTE's Neural Acute Assay for Single-Electrode Bursts, Shafer Lab (AID 2284013)
How it was run: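 Spontaneous network activity of primary rat cortical neurons was recorded extracellularly on microelectrode arrays at 37 C, with 40-min periods before and during exposure to 0.03-40 uM compound on DIV 13 or 15.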

Measured: AC50

Tumor necrosis factor (Homo sapiens), sequence (P01375 whole entry, looked up): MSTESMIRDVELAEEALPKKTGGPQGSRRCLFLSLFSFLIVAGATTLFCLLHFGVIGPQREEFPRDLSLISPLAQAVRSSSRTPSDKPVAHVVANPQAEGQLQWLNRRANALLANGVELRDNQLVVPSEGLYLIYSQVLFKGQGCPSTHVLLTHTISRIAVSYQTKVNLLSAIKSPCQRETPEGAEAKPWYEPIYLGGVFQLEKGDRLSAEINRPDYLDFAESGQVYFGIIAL
E-selectin (Homo sapiens), sequence (P16581 whole entry, looked up): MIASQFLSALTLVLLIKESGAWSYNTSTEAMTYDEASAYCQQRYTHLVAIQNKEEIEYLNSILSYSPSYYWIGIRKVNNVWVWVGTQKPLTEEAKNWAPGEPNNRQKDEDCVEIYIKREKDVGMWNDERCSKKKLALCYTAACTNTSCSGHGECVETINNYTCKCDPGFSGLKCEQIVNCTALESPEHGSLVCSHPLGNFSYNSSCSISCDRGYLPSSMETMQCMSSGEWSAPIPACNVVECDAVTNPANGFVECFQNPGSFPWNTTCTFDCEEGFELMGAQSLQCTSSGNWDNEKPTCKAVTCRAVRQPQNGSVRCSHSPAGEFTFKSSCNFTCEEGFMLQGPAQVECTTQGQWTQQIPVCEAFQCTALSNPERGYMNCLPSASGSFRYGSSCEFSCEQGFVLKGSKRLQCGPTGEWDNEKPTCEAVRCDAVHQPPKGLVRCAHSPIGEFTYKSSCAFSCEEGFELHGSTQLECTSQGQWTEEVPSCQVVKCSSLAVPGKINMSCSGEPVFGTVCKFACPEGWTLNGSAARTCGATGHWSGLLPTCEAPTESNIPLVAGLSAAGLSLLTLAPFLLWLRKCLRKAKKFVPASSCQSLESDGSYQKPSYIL

CCCC[N+](CCCC)(CCCC)CCCC
inactive: [1] | [2] | [3] | [4] | [5] | [6] | [7] | [8] | [9] | CD38, CD38 (gene 952) | CD40, CD40 (gene 958) | CD69, CD69 (gene 969) | [10] | [11] | [12] | [13] | [14] | [15] | [16] | [17] | [18] | [19] | [20] | [21] | [22]
active: [23] 4.44 nM | [24] 3.01 nM | [25] 1.52 nM
